Measurements: PubChem BioAssay AID492960 (National Center for Advancing Translational Sciences (NCATS), 2010)
Inconclusive results are not listed. Where a call stands in place of a potency, no number is given. The source made the active and inactive calls. Calls follow the shape of the dose curve; as a rule, active = well fitted curve in the direction sought with a large enough effect; inconclusive = small, poorly fitted or top-dose-only effect, or effect the other way, or another doubt; inactive = no such curve, though single readings can be large or run the other way.

Assay: Secondary Assay for lipid storage modulators: HepG2 cell LDSA assay for probe SAR
Settings: HepG2 lipid droplet BODIPY, laser-scanning cytometry, 18-24 h; series mostly up to 46.1 µM
Procedure, shortened: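 Dose-response lipid-storage test: HepG2 cells were fed 400 uM oleic acid with compound for 18-24 h at 24 degrees C. BODIPY 493/503 intensity gave droplet accumulation, and an object ratio was taken against CellTracker Red cell counts. Percent activity was set against 20 uM Triacsin C as full inhibition.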

Compound | Potency
COc1ccc(-c2cnc(SCC(=O)Nc3nc(C)cs3)n2-c2ccccc2)cc1 | inactive
CCOC(=O)C1CCN(C(=O)CNC(=O)Nc2ccccc2Cl)CC1 | inactive
Cc1ccc(-c2cnc(SCC(=O)Nc3nccs3)n2Cc2ccco2)cc1 | inactive
O=C(NC1CCCc2c1cnn2-c1ccc(F)cc1F)c1ccc(C2(C(F)(F)F)N=N2)cc1 (stereo unspecified) | inactive
CC1(C)CCC(c2ccc(Cl)cc2)=C(CN2CCN(c3ccc(C(=O)NS(=O)(=O)c4ccc(N[C@H](CCN5CCOCC5)CSc5ccccc5)c(S(=O)(=O)C(F)(F)F)c4)cc3)CC2)C1 | inactive
O=C(NC1CCCCC1)NC1(C(=O)N2CCCC2)CCCCC1 | inactive
Cc1cc2c(cc1C1(c3ccc(C(=O)O)cc3)CC1)C(C)(C)CCC2(C)C | inactive
O=C(NC1CCCc2c1cnn2-c1ccc(F)cc1F)c1cccc(=O)[nH]1 (stereo unspecified) | inactive
CCOc1ccc(CCNC(=O)c2cc3sccc3n2Cc2ccc(Cl)c(F)c2)cc1OCC | inactive
CCOc1ccc(CCNC(=O)c2cc3sccc3n2CC)cc1OCC | 11.2 µM (active)
CCOc1ccc(CCNC(=O)c2cc3sc(CC)cc3n2C)cc1OCC | inactive
O=C(NC1CCCc2c1cnn2-c1ccc(F)cc1F)c1ccc2cc[nH]c2c1 (stereo unspecified) | inactive
O=C(NC1CCCc2c1cnn2-c1ccc(F)cc1F)c1cnon1 (stereo unspecified) | inactive
CCOc1ccc(CCNC(=O)c2cc3sccc3n2Cc2cccnc2)cc1OCC | inactive
CCn1c(C(=O)NCCc2ccc(OC)cc2)cc2sccc21 | inactive
COc1nc(-c2ccc3c(c2)OCO3)n(-c2ccc(NC(=O)CSc3ccccc3)cc2)n1 | inactive

Compound | Potency
CCOc1ccc(CCNC(=O)c2cc3sccc3n2Cc2ccccc2)cc1OCC | 14.1 µM (active)
O=C(NCCc1ccc2c(c1)OCO2)c1cc2sccc2n1Cc1ccccc1 | inactive
CCOc1ccc(CCNC(=O)c2cccc(C(=O)c3ccccc3)c2)cc1OCC | inactive
CCOc1ccc(CCNC(=O)c2cc3sccc3[nH]2)cc1OCC | inactive
CCOc1ccc(CCNC(=O)c2cc3ccccc3o2)cc1OCC | inactive
CCn1c(-c2ccc(C)cc2)cnc1SCC(=O)Nc1nc(C)cs1 | inactive
O=C(NC1CCCc2c1cnn2-c1cc(F)cc(F)c1)c1cccc2nccnc12 (stereo unspecified) | inactive
CCOc1ccc(CCNC(=O)c2cc3sccc3n2C)cc1OCC | 25 µM (active)
CCOc1ccc(CCNC(=O)C2(c3ccccc3)CC2)cc1OCC | inactive
CCOc1ccc(NC(=O)NC2(C(=O)N3CCCCC3)CCCCC2)cc1 | inactive
CCn1c(C(=O)NCCc2ccc(OC)c(OC)c2)cc2sc(Cl)cc21 | inactive
Cc1csc(NC(=O)CSc2ncc(-c3ccccc3)n2Cc2ccco2)n1 | inactive
CCOC(=O)C1CCN(C(=O)C2(NC(=O)Nc3ccccc3Cl)CC2)CC1 | inactive
CCOc1ccc(CCNC(=O)c2cc3c(s2)CCC3)cc1OCC | inactive
COc1ccc(-c2cnc(SCC(=O)Nc3nc(C)cs3)n2Cc2ccco2)cc1 | inactive
